In PubChem BioAssay (Tox21):
Where “and” joins values, the source holds several entries; their conditions need not be identical. Equal entries are not always repeated. A number with no mark means an inactive call. Records with an inconclusive call do not appear. Where a call stands in place of a potency, no number is given. Calls of active or inactive are those of the source. Unless noted, the call rests on the fitted dose curve; in most records, active means well fitted curve in the direction sought with a large enough effect in the repeat runs; inconclusive means weak or mixed curves; inactive means no such curve, though single readings can be large; an effect the other way counts as inactive or inconclusive.

Legend:
[1] = qHTS assay to identify small molecule antagonists of the estrogen related receptor (ERR) signaling pathway from Tox21 library - cell viability counter screen (AID 1224834); further: nearly all actives have a fitted effect of over 30% in size; further: potency means the concentration at half of the fitted maximal effect
In short: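 Multiplexed viability counter screen in ERR cells: 17.5 h compound exposure at 37 C, CellTiter-Fluor added, 30 min at 37 C/5% CO2, fluorescence read.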

[2] = biological target: Luciferin 4-monooxygenase (Photinus pyralis) (UniProt P08659); assay: qHTS assay to identify small molecule inhibitors of firefly luciferase (AID 1224835); further: nearly all actives have a fitted effect of over 25% in size
In short: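 Quantitative HTS format; KM concentrations of both substrates. Purified P. pyralis FLuc activity quantified from luminescence images.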

[3] = qHTS assay to identify small molecule agonists of the constitutive androstane receptor (CAR) signaling pathway - cell viability counter screen (AID 1224836); further: nearly all actives have a fitted effect of over 45% in size
In short: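 Cells were seeded and incubated 4 hrs. Compounds were added across 15 concentrations together with PK11195 at 0.75 uM final. Plates were incubated 23 hrs at 37 C. CellTiter-Fluor was added and fluorescence measured.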

[4] = qHTS assay to identify small molecule antagonists of the constitutive androstane receptor (CAR) signaling pathway - cell viability counter screen (AID 1224837); further: nearly all actives have a fitted effect of over 45% in size
In short: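 Read-out: CellTiter-Fluor fluorescence after 23 hr at 37 C/5% CO2. Cells: HepG2 double-stable for hCAR and CYP2B6-2.2kb. Compounds tested at 15 concentrations in the presence of CITCO, final concentration 50 nM.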

[5] = qHTS assay to identify small molecule antagonists of the estrogen related receptor signaling pathway with the pleiotropic PPARgamma coactivator (PGC) from Tox21 10K library (AID 1224841; call rule not given here; further: actives are mostly falling curves and most rising ones were filed inactive; nearly all actives have a fitted effect of over 50% in size; further: potency means the concentration at half of the fitted maximal effect)
In short: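 Luminescence read-out (One-Glo luciferase reagent, 30 min at room temperature) from PGC/ERR cells exposed to DMSO-dissolved test compounds for 18 h at 37 C; cells, 2,000 per well, had been preincubated 6 h before compound transfer.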

[6] = qHTS assay to identify small molecule agonists of the estrogen related receptor signaling pathway with the pleiotropic PPARgamma coactivator (PGC) from Tox21 10K library (AID 1224842); further: nearly all actives have a fitted effect of over 15% in size
In short: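 PGC/ERR reporter cells (NTP line) were seeded 2,000 per well, rested 6 h at 37 C/5% CO2, then pin-dosed with compounds in DMSO for 18 h at 37 C; luciferase read by One-Glo luminescence after 30 min at room temperature.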

[7] = biological target: Thyrotropin receptor (Homo sapiens) (UniProt P16473); assay: qHTS assay to identify small molecule agonists of the thyroid stimulating hormone receptor (TSHR) signaling pathway (AID 1224843; calls by dose curve; further: nearly all actives have a fitted effect of over 45% in size)
In short: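 Using 15 concentrations per compound in triplicate, cAMP production was monitored in TSHR-HEK293 cells after 30 min compound incubation at RT; HTRF reagents followed, with fluorescence intensity recorded after 1 h.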

[8] = qHTS assay to identify small molecule agonists of the hypoxia (HIF-1) signaling pathway - cell viability counter screen (AID 1224844; calls by dose curve; further: nearly all actives have a fitted effect of over 50% in size)
In short: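 CellTiter-Glo luminescence read-out, 30 min RT, taken in the same wells as the beta-lactamase HRE reporter assay; HRE-bla ME-180 cells, 0.5% dialyzed FBS, 17 hr compound treatment at 37C, 5% CO2.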

[9] = qHTS assay to identify small molecule agonists of H2AX (AID 1224845; active means well fitted activation curve with a large enough effect in the signal ratio in the repeat runs, not every such curve was filed as active; the % refers to the signal ratio)
In short: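 Wild-type CHO-K1 cells plated overnight, then exposed 3 hr at 37C to compounds at 15 concentrations (0.76% DMSO). Lysed, then HTRF anti-pH2AX(S139)-cryptate/anti-H2AX-d2 detection after 24 hr at room temperature; emissions 665 and 620 nm.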

[10] = qHTS assay to identify small molecule agonists of the hypoxia (HIF-1) signaling pathway (AID 1224846; active means well fitted activation curve with a large enough effect in the signal ratio in the repeat runs, not every such curve was filed as active; the % refers to the signal ratio)
In short: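 Beta-lactamase FRET read-out (CCF4-AM substrate) from ME-180 cells carrying an HRE-driven bla reporter, after 17 hrs compound exposure at 37C/5% CO2. Cells were seeded at 2,000 per well in 0.5% dialyzed FBS medium and preincubated 5 hrs.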

[11] = qHTS assay to identify small molecule antagonists of the estrogen related receptor (ERR) signaling pathway from Tox21 library (AID 1224848); further: nearly all actives have a fitted effect of over 50% in size; further: potency means the concentration at half of the fitted maximal effect
In short: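 Tox21 10K compounds in DMSO tested for ERR pathway antagonism in NTP's ERR cell line; 18 h, 37 C exposure; ONE-Glo luminescence.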

[12] = qHTS RealTime-Glo MT Cell Viability Assay in HepG2 cells - 24 hour (AID 1224867); further: nearly all actives have a fitted effect of over 50% in size
In short: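 Real-time, nonlytic viability: 600 HepG2 cells/well mixed with NanoLuc enzyme plus prosubstrate; 5 h settle, compound (DMSO) added by pintool; luminescence monitored over 40 h at 37 C.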

[13] = qHTS RealTime-Glo MT Cell Viability Assay in HEK293 cells - 32 hour (AID 1224868)
In short: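 Cells + reagent dispensed (600 cells/well, HEK293) → 5 h at 37 C/5% CO2 → 23 nL compound in DMSO pinned → 40 h at 37 C → luminescence read at 0, 8, 16, 24, 32, 40 h.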

[14] = qHTS RealTime-Glo MT Cell Viability Assay in HepG2 cells - 40 hour (AID 1224870); further: nearly all actives have a fitted effect of over 50% in size
In short: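 HepG2 cells mixed with RealTime-Glo MT reagents (NanoLuc plus cell-permeant prosubstrate) were seeded at 600 cells/well, incubated 5 h at 37 C/5% CO2, then pinned with compounds in DMSO; nonlytic luminescence tracked viability during 40 h treatment.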

[15] = biological target: Nuclear receptor subfamily 1 group I member 3 (Homo sapiens) (UniProt Q14994); assay: qHTS assay to identify small molecule antagonists of the constitutive androstane receptor (CAR) signaling pathway (AID 1224838);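 further: HepG2 cells stably expressing hCAR with CYP2B6 luciferase reporter stimulated by CITCO; nearly all actives have a fitted effect of over 40% in size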
In short: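 Read-out: ONE-Glo luciferase luminescence after 30 min at room temperature. HepG2-CYP2B6-hCAR double-stable cells, compounds in 15-point titration plus 50 nM CITCO final, 24 h at 37 C/5% CO2.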

[16] = qHTS assay to identify small molecule antagonists of the estrogen related receptor signaling pathway with the pleiotropic PPARgamma coactivator (PGC) from Tox21 10K library - cell viability counter screen (AID 1224840; active means well fitted cell-killing curve with a large enough effect in the repeat runs, not every such curve was filed as active; further: nearly all actives have a fitted effect of over 40% in size)
In short: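 Fluorescence read-out of CellTiter-Fluor viability reagent, added after cells had been exposed to compound in DMSO for 17.5 h at 37 C; 30 min development at 37 C/5% CO2. Cells: PGC/ERR line, 2,000/well.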

[17] = qHTS assay to identify small molecule agonists of H2AX - cell viability counter screen (AID 1224847; calls by dose curve; further: top concentration of the series differs between compounds; nearly all actives have a fitted effect of over 30% in size)
In short: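 Cytotoxicity counter screen in wild-type CHO-K1 cells: a 3 hr compound treatment at 37C across 15 concentrations, followed by CellTiter-Glo luminescence to gauge viable cells.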

[18] = A CellTox Green Cytotoxicity Assay to monitor cytotoxicity in HEK293 cells - 0 hour (AID 1224869); further: nearly all actives have a fitted effect of over 50% in size
In short: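 Read-out: fluorescence of a cell-impermeant cyanine dye staining DNA of dead cells, proportional to cytotoxicity. HEK293, 600 cells/well with reagent, compound (23 nL DMSO) added after 5 h; reads at 0, 8, 16, 24, 32, 40 h.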

[19] = qHTS assay to identify small molecule agonists of the estrogen related receptor (ERR) signaling pathway from Tox21 library (AID 1224849; calls by dose curve; further: nearly all actives have a fitted effect of over 15% in size); details: ERR reporter cell line, ONE-Glo luciferase, 18 h; at 92.4 µM (top of the series) unless noted
In short: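 Luminescence readout (ONE-Glo, 30 min RT) after 18 h compound exposure at 37 C of NTP-supplied ERR reporter cells; cells were plated 6 h before compound addition by pin tool.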

Luciferin 4-monooxygenase (Photinus pyralis), sequence (P08659 whole entry, looked up): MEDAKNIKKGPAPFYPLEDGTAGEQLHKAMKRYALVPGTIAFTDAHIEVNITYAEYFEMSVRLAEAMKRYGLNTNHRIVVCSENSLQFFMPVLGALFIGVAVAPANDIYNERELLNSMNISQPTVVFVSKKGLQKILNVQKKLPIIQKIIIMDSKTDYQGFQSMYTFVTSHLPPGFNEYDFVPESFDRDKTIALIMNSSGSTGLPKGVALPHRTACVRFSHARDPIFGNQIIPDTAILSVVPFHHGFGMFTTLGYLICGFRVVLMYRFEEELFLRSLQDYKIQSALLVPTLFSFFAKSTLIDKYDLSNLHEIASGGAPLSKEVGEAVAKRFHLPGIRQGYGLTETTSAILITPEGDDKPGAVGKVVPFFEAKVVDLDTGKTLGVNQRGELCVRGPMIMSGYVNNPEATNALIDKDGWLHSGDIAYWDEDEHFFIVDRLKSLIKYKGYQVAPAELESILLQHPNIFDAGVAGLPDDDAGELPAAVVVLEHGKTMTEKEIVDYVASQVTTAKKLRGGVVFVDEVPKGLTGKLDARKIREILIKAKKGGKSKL
Thyrotropin receptor (Homo sapiens), sequence (P16473 whole entry, looked up): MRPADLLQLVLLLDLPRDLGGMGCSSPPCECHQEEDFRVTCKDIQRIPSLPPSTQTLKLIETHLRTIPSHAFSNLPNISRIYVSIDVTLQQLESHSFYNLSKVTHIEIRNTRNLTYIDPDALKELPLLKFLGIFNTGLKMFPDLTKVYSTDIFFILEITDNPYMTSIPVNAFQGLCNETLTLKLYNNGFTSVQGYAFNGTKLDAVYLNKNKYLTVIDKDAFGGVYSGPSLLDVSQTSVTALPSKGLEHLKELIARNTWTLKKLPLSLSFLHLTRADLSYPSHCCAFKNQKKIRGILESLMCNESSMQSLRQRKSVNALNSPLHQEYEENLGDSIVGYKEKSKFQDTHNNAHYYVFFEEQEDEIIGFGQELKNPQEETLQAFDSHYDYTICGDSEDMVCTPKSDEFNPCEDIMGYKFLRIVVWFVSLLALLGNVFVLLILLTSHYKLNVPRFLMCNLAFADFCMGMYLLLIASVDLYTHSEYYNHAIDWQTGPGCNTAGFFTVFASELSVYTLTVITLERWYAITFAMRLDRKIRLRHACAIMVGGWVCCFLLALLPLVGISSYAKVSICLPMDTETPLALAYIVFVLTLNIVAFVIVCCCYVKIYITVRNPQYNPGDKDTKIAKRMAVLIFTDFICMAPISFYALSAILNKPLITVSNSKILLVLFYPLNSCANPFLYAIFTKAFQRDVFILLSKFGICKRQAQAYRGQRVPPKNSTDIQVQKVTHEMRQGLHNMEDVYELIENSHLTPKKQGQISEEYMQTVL
Nuclear receptor subfamily 1 group I member 3 (Homo sapiens), sequence (Q14994 whole entry, looked up): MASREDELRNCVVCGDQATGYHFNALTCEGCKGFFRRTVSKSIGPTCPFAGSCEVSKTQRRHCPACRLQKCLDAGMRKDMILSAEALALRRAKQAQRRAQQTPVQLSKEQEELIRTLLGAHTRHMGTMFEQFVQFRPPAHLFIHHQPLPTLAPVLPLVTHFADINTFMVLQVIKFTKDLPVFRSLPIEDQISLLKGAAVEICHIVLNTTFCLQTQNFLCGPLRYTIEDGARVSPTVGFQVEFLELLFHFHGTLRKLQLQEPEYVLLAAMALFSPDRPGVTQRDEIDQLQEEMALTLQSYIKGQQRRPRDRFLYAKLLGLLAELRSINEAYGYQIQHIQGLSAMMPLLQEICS

SMILES	Potency [1]	Potency [2]	Potency [3]	Potency [4]	Potency [5]	Potency [6]	Potency [7]	Potency [8]	Potency [9]	outcome [10]	Potency [11]	Potency [12]	Potency [13]	Potency [14]	Potency [15]	Potency [16]	Potency [17]	Potency [18]	activity change, positive = activation [19]
O=C(NC(=O)c1c(F)cccc1F)Nc1ccc(OC(F)(F)C(F)OC(F)(F)F)c(Cl)c1 (centres undefined)	inactive	inactive	inactive	inactive	inactive	inactive	inactive	inactive	inactive	inactive	inactive	inactive	inactive	inactive	–	–	–	–	–
C/C=C/C=O	inactive	inactive	inactive	inactive	–	–	–	–	inactive	inactive	–	inactive	inactive	inactive	inactive	inactive	–	–	–
CN(N=O)c1ccc([N+](=O)[O-])cc1	inactive	inactive	inactive	inactive	–	–	–	inactive	inactive	inactive	–	inactive	inactive	inactive	inactive	inactive	inactive	inactive	–
C#CCOC(C(=O)OCCN(C)C)(c1ccccc1)c1ccccc1	inactive	inactive	inactive	inactive	–	–	–	inactive	inactive	inactive	–	inactive	inactive	inactive	inactive	inactive	inactive	inactive	–
CC(C)O.CC(C)O.OCCN(CCO)CCO.OCCN(CCO)CCO.[Ti]	inactive	inactive	inactive	inactive	–	–	inactive	inactive	inactive	–	–	inactive	inactive	inactive	inactive	–	–	inactive	–
CC(C)N(C(=O)COc1nnc(C(F)(F)F)s1)c1ccc(F)cc1	inactive	inactive	inactive	inactive	38.6 µM (active)	inactive	inactive	inactive	inactive	inactive	54.5 µM (active)	–	–	–	inactive	inactive	inactive	inactive	-34.1%
NNC(=O)c1cccnc1	inactive	inactive	inactive	inactive	–	–	–	inactive	inactive	inactive	–	inactive	inactive	inactive	inactive	inactive	inactive	inactive	–
O=C(NC(=O)c1c(F)cccc1F)Nc1cc(Cl)c(Oc2ncc(C(F)(F)F)cc2Cl)c(Cl)c1	inactive	inactive	inactive	inactive	–	–	–	inactive	inactive	inactive	–	–	–	inactive	inactive	inactive	inactive	–	–
[CH3][Sn]([CH3])([Cl])[Cl]	62.1 µM (active)	inactive	inactive	inactive	69.7 µM (active) and 43.3 µM (active)	–	–	–	inactive	–	69.7 µM (active) and 61.1 µM (active)	inactive	–	inactive	inactive	inactive	–	inactive	-70.4% and -43.3%
